# Compound activity from PubChem BioAssay.
# PfHsp90 set2 = inhibits growth of yeast expressing Plasmodium falciparum Hsp90; S. cerevisiae expressing PfHsp90, BacTiter-Glo ATP, 48 h; yeast lacking PDR1 and PDR3 efflux regulators; inhibition, % at 9.4 µM; 310,000 compounds, 0.32% hits;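 active means every replicate shows inhibition above about 80%, whatever the replicate mean, limit read from the data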;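 further: 0% = DMSO neutral controls and 100% = 20 µM radicicol positive controls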
# tim10-1 inh = growth inhibitors of tim10-1 mutant yeast; S. cerevisiae tim10-1 ts strain growth, BacTiter-Glo, 24 h; 330,000 compounds, 2.2% hits; inhibition, % at 20 µM; AID 463190;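 active means inhibition of at least 40%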;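 further: mutant grown at 25 °C; 0% = DMSO wells with yeast and 100% = wells holding no yeast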
# V-ATPase pHluor = regulators of yeast V-ATPase proton transport; S. cerevisiae, pHLuorin cytosolic pH fluorescence; response, % at 10 µM; 350,000 compounds, 0.37% hits; AID 504577; in the data active means response mostly above about 7.3%, no sharp cut-off; inactive means mostly below about 5.4%; further: actives read high
# TIM10 inh = inhibits growth of TIM10 yeast strain; AID 463195; S. cerevisiae TIM10 strain growth, BacTiter-Glo luminescence, 24 h; 330,000 compounds, 1.4% hits; inhibition, % at 10 µM;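 active means inhibition of 40% or more at the single tested concentration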;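 further: wild-type TIM10 isogenic control strain grown at permissive 25 °C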
# tim23-1 inh = inhibits growth of tim23-1 mutant yeast | S. cerevisiae tim23-1 growth, BacTiter-Glo luminescence, 24 h | inhibition, % at 20 µM | 330,000 compounds, 1.3% hits | AID 463212;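 active means growth inhibition of the mutant yeast at or above 50%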;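 further: temperature-sensitive mutant grown at 25 °C; plate controls were DMSO-treated mutant yeast for no effect and medium wells lacking yeast for full effect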
# tim23-1 conf = confirmation of tim23-1 mutant yeast growth inhibitors | inhibition, % at 20 µM | S. cerevisiae tim23-1 growth, BacTiter-Glo luminescence, 24 h | shares compounds with tim23-1 inh | AID 463218 | 4,400 compounds, 83% hits;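 active means inhibition above about 39% in either of two replicate wells at 20 µM, limit read from the data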;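 further: temperature-sensitive tim23-1 mutant grown at 25 °C; 0% = DMSO wells with yeast and 100% = medium wells without yeast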
# * hit, by the source's call; x = not tested or not shown. Sampled rows, rich in hits. Any-hit rate of the full collection: about 3.7%.
SMILES,PfHsp90 set2,tim10-1 inh,V-ATPase pHluor,TIM10 inh,tim23-1 inh,tim23-1 conf
CCn1c(C)csc1=NC(=O)c1ccccc1,25,-27,-1,18,25,x
O=C(N/N=C/c1ccccc1C(=O)O)c1ccccc1Br,x,13,0,11,5,x
COc1ccc(C(C[N+](=O)[O-])c2c(-c3ccccc3)cc3ccccn23)cc1OC (stereo not given),x,35,1,31,50*,62*
CCOC(=O)N1CCC(NC(=O)C2CCN(C(=O)c3cc4sccc4n3CC)CC2)CC1,13,9,-5,-4,-8,x
Cc1ccc(C(=O)NCC2(c3ccccc3)CCCC2)cc1,8,14,-3,16,18,x
Cc1ccccc1[C@@]1(C)ON(c2ccccc2C(F)(F)F)C1=O,1,9,2,33,56*,46*
Nc1nc(-c2ccc(-c3ccccc3)cc2)cs1,-92,27,2,0,54*,69*
COc1ccc(NC(=O)c2cccs2)cn1,-6,16,2,19,52*,48*
O=C(c1ccc([N+](=O)[O-])cc1Cl)N1CCN(Cc2ccccc2)CC1,x,x,0,x,x,x
CN(C)CCCN(C(=O)c1ccc([N+](=O)[O-])o1)c1nc2cc3c(cc2s1)OCO3,-6,32,3,31,28,x
CCOc1ccccc1N1CCN(C(=O)c2ccccc2)CC1,x,26,2,9,17,x
CSc1ccc(C2N=C(c3ccccc3)NO2)cc1 (stereo not given),18,-8,2,26,21,x
CCN(C(=O)c1cc(S(=O)(=O)N2CCc3ccccc32)cn1C)c1ccccc1,14,32,1,14,33,x
CCN1C[C@@H]2[C@@H]3C(=O)N(Cc4ccccc4)C(=O)[C@@H]3[C@](CC)(C(=O)OC)N2C1=NCc1ccccc1,7,x,-1,x,x,x
CCOC(=O)Nc1ccc2c(c1)Nc1ccccc1S2,2,33,-2,36,62*,52*
COc1ccc(OC)c(NC(=O)c2csc(Cl)c2OC)c1,-9,23,0,26,59*,44*
O=C(N/N=C/c1ccccn1)c1ccc(Cl)c(Cl)c1,-4,27,0,24,62*,49*
CC(C)CCn1c(SCC(=O)NC2CC2)nc2cc(Cl)ccc2c1=O,-9,-4,-6,-18,3,x
O=C(O)CN1C(=O)/C(=C\c2cc(Br)ccc2OCc2ccc([N+](=O)[O-])cc2)SC1=S,-54,-5,-1,30,53*,71*
Cc1nn(CCCC(=O)NCCc2ccc(Cl)cc2)c(=O)c2nn(-c3ccccc3)c(C)c12,10,19,-3,1,14,x
COc1cccc(N=Nc2ccc(O)c3ncccc23)c1,102*,-23,4,38,62*,56*
O=C1CC2(CCN(C(=O)c3ccc(F)c(F)c3)CC2)Oc2ccccc21,-14,15,-5,-1,13,x
Cc1ccc(-c2nnc(N3CCC(C)CC3)c3ccccc23)cc1,7,-25,1,14,53*,69*
OCc1cc(-c2ccccn2)no1,-19,-14,2,-10,-2,x
Nc1ccc(Cl)c(-c2nc3ncccc3o2)c1,-9,-1,1,8,-1,x
SMILES,PfHsp90 set2,tim10-1 inh,V-ATPase pHluor,TIM10 inh,tim23-1 inh,tim23-1 conf
Cc1ccc2c(c1)/C(=C/c1ccccc1C)C(=O)N2,-32,37,-1,30,53*,42*
N#C/C(=C/c1cn(CC(=O)O)c2ccccc12)C(=O)NCc1ccccc1,1,8,-1,-5,9,x
Oc1ccc(-c2csc(-c3ccccc3)n2)cc1O,-7,7,-1,-39,58*,-10
CCOc1ccc(NC(=S)N2CCC(c3ccc(C)cc3)C2)cc1 (stereo not given),20,31,-2,34,64*,41*
Cc1ccc2nc(NC(=O)c3ccco3)sc2c1,27,37,2,26,64*,38
O=C(CSc1ccccc1)N/N=C/c1ccccc1O,-19,25,-3,19,52*,55*
CCOC(=O)CN(C(=O)COC(=O)C1=NNC(=O)CC1)c1ccc(F)cc1,0,-2,1,-5,9,x
O=C(Nc1ccc2nc(-c3ccc(Br)o3)[nH]c2c1)c1ccco1,4,7,1,38,57*,66*
Cn1nnnc1SCC(=O)N1CCc2ccccc2C1,-22,12,-2,10,-5,x
O=C(Nc1ccn(CCCNCC(c2ccccc2)c2ccccc2)c(=O)n1)OCc1ccccc1,x,x,-2,x,x,x
CCCCCCn1ccc(=N)cc1,11,3,-1,-3,1,x
CNC(=S)N(CCc1c(C)[nH]c2ccc(C)cc12)Cc1cccnc1,-20,-13,-5,2,-5,x
Cc1occc1C(=O)N/N=C/C(Br)=C\c1ccccc1,7,14,6,30,63*,67*
COc1ccc(OC)c(-c2csc(NC(=O)c3ccc(F)cc3)n2)c1,5,6,-2,4,1,x
COc1ccc(Nc2nc3ccccc3n3cnnc23)cc1Cl,4,21,-4,12,57*,5
COc1ccc(C2/C=C\CN(CC(C)C)CC(=O)N2Cc2cccc(F)c2)cc1 (stereo not given),-12,20,2,10,50*,39*
CC[C@@]1(c2ccccc2OC)ON(c2ccccc2C(F)(F)F)C1=O,-10,5,1,34,57*,51*
NC(=S)N/N=C/c1cccc(/C=N/NC(N)=S)c1,-13,-10,2,13,-6,x
O=C(c1ccccc1)N1CCN(c2ccccc2)CC1,x,x,2,x,x,x
COc1ccc(-n2c(=S)[nH]c3ccccc3c2=S)cc1,-9,6,-4,26,16,x
O=C(CSc1nc2c(c(=O)n1-c1ccccc1)SCC2)NCC1CCCO1 (stereo not given),-1,-3,5,-26,14,x
COc1ccc(/C=N/NC(=O)NC23CC4CC(CC(C4)C2)C3)c(OC)c1,4,37,-5,13,55*,45*
CCn1cc(Br)c(C(=O)Nc2cccc(Cl)c2)n1,-14,29,1,29,59*,52*
O=C(c1ccc(F)cc1)N(C(=O)c1ccc(F)cc1)c1ncccn1,-34,32,4,33,55*,47*
N#C/C(=C\c1ccccc1)C(=O)Nc1cccnc1,-15,21,1,14,50*,50*
CNC(=O)C[C@H]1C(=O)N(C2CCCCC2)C[C@@H]1c1ccc(Br)cc1,x,x,0,x,x,x
COc1cc(/C=C/C(=O)OCC(=O)NCc2ccccc2OC)ccc1O,3,-10,-6,-10,89*,17
